These sequences were tested against RUNX1 (UniProt Q01196) (assay: RUNX1 binding intensity (PBM fluorescence) in presence of ETS1, normalised to RUNX1-only experiment (arbitrary fluorescence units); higher = stronger binding). Details: RUNX1 concentration 2 nM; ETS1 concentration 25 nM.
Protocol: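 Cooperative gcPBM on 36-bp genomic probes with neighbouring ETS1 and RUNX1 sites. Recombinant human RUNX1 (2 nM) was incubated alone or with ETS1 (25 nM) and detected with anti-RUNX1 antibody plus Alexa488 secondary. Values are medians over 4 replicate spots; the RUNX1+ETS1 data were normalised to the RUNX1-only data. The probes sit in constant array flanks that are not printed.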
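Also: Full-length recombinant human ETS1 or RUNX1 bound to double-stranded 36-bp genomic probes on microarrays, detected by protein-specific primary antibody and Alexa488 secondary, spot fluorescence as median of four replicate spots.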

Chain of RUNX1 (Q01196 whole entry): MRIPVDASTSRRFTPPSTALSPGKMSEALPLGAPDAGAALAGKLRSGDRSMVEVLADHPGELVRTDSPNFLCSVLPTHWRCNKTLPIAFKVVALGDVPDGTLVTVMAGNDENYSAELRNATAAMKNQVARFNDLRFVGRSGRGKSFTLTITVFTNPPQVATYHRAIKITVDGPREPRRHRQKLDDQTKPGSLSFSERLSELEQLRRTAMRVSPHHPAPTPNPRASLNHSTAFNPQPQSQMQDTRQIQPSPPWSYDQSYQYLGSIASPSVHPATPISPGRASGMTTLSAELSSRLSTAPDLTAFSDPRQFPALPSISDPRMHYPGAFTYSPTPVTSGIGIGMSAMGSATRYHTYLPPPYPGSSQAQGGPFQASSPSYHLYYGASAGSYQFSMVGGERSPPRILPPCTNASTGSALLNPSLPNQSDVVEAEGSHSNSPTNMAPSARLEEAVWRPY

Q: How did the RUNX1 binding intensity turn out when TCTTGTTTCTTCCGTTACCGGAGCGCGGTCACGTGA was run?
A: The RUNX1 binding intensity was 1570.

Q: Which RUNX1 binding intensity does the source give for GCGGCGAACCGGACGCCCCAACCACCCGCCCCCCAC here?
A: The RUNX1 binding intensity was 1060.

Q: How did the RUNX1 binding intensity turn out when CCGCCGACACACTTCCGGCGGCCACCACAGGGTATT was run?
A: Its RUNX1 binding intensity is 1910.

Q: For CCTTCCTTCCTGCTGTGTACGTTGTGGTCACAGCAC, which RUNX1 binding intensity is on record?
A: Its RUNX1 binding intensity is 3550.

Q: CTGCCGCTGCCTTCCGCCCCCACACACGCACACCAC was tested. Which RUNX1 binding intensity did it give?
A: Its RUNX1 binding intensity is 1640.

Q: Which RUNX1 binding intensity does the source give for TCGGCGGATATGAAAAAAAGTCCGTGGTCACGTGCA here?
A: The RUNX1 binding intensity was 877.

Q: TCTTCTTCCTCCCCCACCCCAAAAGCCACAGGTGAC was tested. Which RUNX1 binding intensity did it give?
A: The RUNX1 binding intensity was 1410.

Q: With GAATGACAGAAGCGGAAACCACATGAAAAAGGTGTT as the sequence, how does the RUNX1 binding intensity read?
A: The RUNX1 binding intensity was 1360.

Q: For CTGCAGATGCATTTCCTTTTTGTGGTAGCAAGCGTG, which RUNX1 binding intensity is on record?
A: The RUNX1 binding intensity was 1470.

Q: For TTCTGCTACATCCTGCCCACTCCCTGTGGCTTCCAC, which RUNX1 binding intensity is on record?
A: The RUNX1 binding intensity was 3270.

Q: How did the RUNX1 binding intensity turn out when GGCAGCAAGAAAGGAAATAGTGTGGTTGGGTGGAGA was run?
A: Its RUNX1 binding intensity is 1010.

Q: For AACACCTCACACTTCCTGCCCACAAGATAAGAGCCT, which RUNX1 binding intensity is on record?
A: The RUNX1 binding intensity was 3120.

Q: How did the RUNX1 binding intensity turn out when TCCTCCGTTTCCGTAGTTCCGAGTTGCGGTTTCTCC was run?
A: The RUNX1 binding intensity was 15200.

Q: For GCGCACTTCCGGGCTGGTGAACGCGGTGACGTCACC, which RUNX1 binding intensity is on record?
A: The RUNX1 binding intensity was 1720.

Q: Which RUNX1 binding intensity does the source give for CGACCGGAACCACTCTGAGGCGCTGCCGCAGACACC here?
A: Its RUNX1 binding intensity is 1010.

Q: How did the RUNX1 binding intensity turn out when CCTGTTTCCTGCCATCTGCCCTTCCTTTGTGGTCAA was run?
A: The RUNX1 binding intensity was 6290.

Q: For GCGCTTCCTGCCAGCTTGGAGGATAACCGCCTACCG, which RUNX1 binding intensity is on record?
A: Its RUNX1 binding intensity is 1730.

Q: AGCGCGCCGCCGACCGGATGCGGGAACTGGGCTCGG was tested. Which RUNX1 binding intensity did it give?
A: Its RUNX1 binding intensity is 1550.

Q: Which RUNX1 binding intensity does the source give for TGATAAAACACAGGATGTGGTAAGGGAGCTGGCCAA here?
A: Its RUNX1 binding intensity is 4550.

Source: the supplement of paper PMC10681739
